The whole screen tested about 350,000 compounds, of which about 31,000 (8.9%) were called active. Not shown: some 15% with an inconclusive outcome. The call rests on the fitted dose curve; in most records, active means well fitted inhibition curve with a large enough effect; inconclusive means small, poorly fitted or top-dose-only effect; inactive means no such curve, though single readings can be large or run the other way. Shown is part of a subset that was picked to be rich in actives.
These molecules were tested against Histone-lysine N-methyltransferase EHMT2 (Homo sapiens) (UniProt Q96KQ7) (assay: qHTS Assay for Inhibitors of Histone Lysine Methyltransferase G9a). Conditions: G9a H3K9 monomethylation, AlphaScreen, 2 h; series mostly up to 59 µM; activity, negative = inhibition: at the top concentration.
Histone-lysine N-methyltransferase EHMT2 (Homo sapiens), sequence (Q96KQ7 913-1193 limits assumed): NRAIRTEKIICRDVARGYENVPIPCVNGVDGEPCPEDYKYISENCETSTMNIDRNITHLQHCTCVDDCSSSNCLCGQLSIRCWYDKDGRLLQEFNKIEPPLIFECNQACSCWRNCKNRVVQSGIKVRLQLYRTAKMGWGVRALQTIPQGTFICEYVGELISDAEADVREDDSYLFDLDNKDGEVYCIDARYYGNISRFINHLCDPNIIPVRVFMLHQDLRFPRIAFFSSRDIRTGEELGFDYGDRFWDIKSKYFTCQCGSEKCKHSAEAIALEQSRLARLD
Source text: Methylated lysines, on the N-terminal tails of histone proteins serve as epigenetic markers to recruit factors that can then modify local chromatin structure to lead to functional consequences. G9a and other members of the SUV39 family of the SET domain-containing superfamily of histone lysine methyltransferases (HMT) have been identified to specifically methylate Lys9 of histone H3 (H3K9). G9a catalyzes the mono- and di-methylation of H3K9 in mammalian euchromatic regions, where the resulting H3K9me2 is indicative of transcriptional repression. […] The inhibition of G9a will result in transcriptional activation and work synergistically with DNA methyltransferase and histone deacetylase inhibitors, to kill cancer cells. This qHTS assay for identification of G9a inhibitors is a chemiluminescence based AlphaScreen (PerkinElmer). Methylation of biotinylated-histone peptide is measured through specific antibody-based detection, in conjunction with streptavidin-coated donor and anti-IgG antibody-coated acceptor beads. The method is particularly well suited for detection of inhibitors acting by the desired histone peptide competitive mechanism and is applicable to testing other HMTs. Although AlphaScreen has significant advantages with its utility in a variety of epigenetic target assays, the primary screening data provided in this deposition should be used with caution due to the prevalence of screening artifacts. An AlphaScreen counterscreen is highly recommended to be run against any putative actives to eliminate non specific artifacts. Alternatively, one can use other AlphaScreen assays in PubChem to filter out promiscuous hits. Quinn et al. A chemiluminescence-based method for identification of histone lysine methyltransferase inhibitors. Mol Biosyst 6(5): 782-8. 2010. PMID: 20567762 [2] Baell,Holloway. New substructure filters for removal of pan assay interference compounds (PAINS) from screening libraries and for their exclusion in bioassays. J Med Chem. 53(7):2719-40. 2010. PMID: 20131845 NIH Molecular Libraries Probe Production Network [MLPCN] NIH Chemical Genomics Center [NCGC] Structural Genomics Consortium (SGC) NIH Grant: 5U54 MH084681-02
To each well of a 1,536w plate, 2ul of HMT enzyme (final 20nM) were added, using a nanoliter dispenser. The G9a- and GLP-inhibitor BIX-01294 (CID: 25150857) are used as an intraplate control, with a 16-point titration in duplicate. A Kalypsys pin-tool transferred 23nl of library compound solution in DMSO to each well. Following a 15 min incubation of enzyme with compounds at room temperature, 1ul mixture of b-H3K9 peptide substrate (final 500nM) and SAM cofactor (final 20uM) were added. Reactions were allowed to proceed at room temperature for 2 hours. Methylated b-H3K9 peptide product was detected with 0.5 ug/mL rabbit polyclonal anti-monomethyl histone H3K9 antibody (Abcam Inc., Cambridge, MA) and 20 ug/mL each streptavidin-coated donor and anti-rabbit IgG acceptor AlphaScreen beads. Antibody and beads were added in a 1ul dispense, for a final volume of 4ul, and plates were incubated, protected from the light, for 10 min at room temperature. Microplates were then read on an EnVision multilabel plate reader using the 1,536 plate HTS AlphaScreen aperture (excitation time 80 ms, measurement time 240 ms).
Further: nearly all actives have a fitted effect of over 75% in size.
On the % scale 0 is the no-effect control and ±100 the full control effect; potency means the concentration at half of the fitted maximal effect.

Potency, active:
CC(C)c1ccc(NC(=O)c2cc(S(=O)(=O)N3CCc4ccccc4C3)ccc2F)cc1 25.1 µM
CC1CC(C)CN(C/C=C/c2ccccc2[N+](=O)[O-])C1 (stereo unspecified) 50.1 µM
N#C/C(=C/c1ccc(N2CCCCC2)o1)C(=O)NCCc1c[nH]c2ccccc12 31.6 µM
CC[n+]1cc(C)ccc1/C=C/c1ccc(N(C)C)cc1 6.31 µM
Cc1ccccc1-n1nc(C)c2cc(C(=O)NC3CC3)sc21 79.4 µM
COc1ccccc1C(=O)NCCC(=O)NN1C(=O)NC2(CCCCC2)C1=O 50.1 µM
O=C(Nc1nnc(CCOCCOCCc2nnc(NC(=O)c3ccco3)s2)s1)c1ccco1 14.1 µM
COc1cc(C2CC(=O)N3CN(Cc4ccccc4)CSC3=C2C#N)ccc1OCc1ccccc1 (stereo unspecified) 0.891 µM
CCOc1ccc(N(CC(=O)NCC2CCCO2)S(=O)(=O)c2ccc(C)cc2)cc1 (stereo unspecified) 50.1 µM
COc1cccc(CNCCc2c[nH]c3ccccc23)c1OCc1ccccc1F 44.7 µM
Oc1ccc(N=Nc2nccs2)c(O)c1 44.7 µM
CCOc1ccc(NC(=O)c2c(NC(=O)Cc3ccccc3)sc3c2CCC(C)C3)cc1 (stereo unspecified) 2 µM
N#C/C(=C/c1ccc(N2CCOCC2)o1)C(=O)N1CCOCC1 7.94 µM

activity, negative = inhibition, inactive:
O=C(Nc1cccc(Cl)c1N1CCOCC1)c1ccc2c(c1)OCCO2 -12% [at 102 µM]
CC(C)OCCCn1c(SCC(=O)c2ccccc2)nc2c(sc3ccccc32)c1=O -2.03%
COc1ccc(C2(C)NC(=O)N(CC(=O)c3ccc4c(c3)OCO4)C2=O)cc1 (stereo unspecified) 100% [at 102 µM]
COc1ccc(C(=O)Nc2ccccc2C(=O)N/N=C/c2ccc(O)c(OC)c2)cc1 -4.54% [at 2.33 µM]
O=C(NNC(=O)c1cccnc1)Nc1ccccc1 -81.4% [at 2.33 µM]
Cc1cc(C)n(CCNS(=O)(=O)c2ccc(Cl)cc2)n1 -7.54% [at 0.501 µM]
Cc1cccn2c(=O)c3cc(C(=O)NC4CCCCC4)sc3nc12 3.36% [at 102 µM]
COc1ccccc1-n1nnnc1SCC(=O)NC(=O)Cc1ccccc1 17.7% [at 2.33 µM]
Cc1ccccc1CNC(=O)CSc1nnc(C)c2c(C)n(-c3ccccc3)nc12 -26.6%
Cc1ccc(NC(=O)CSc2nc3ccccc3c3nc(CCn4cncc4C)nn23)cc1F -31.7%
CCOc1ncccc1C(=O)OCC(=O)N1c2ccccc2CC1C (stereo unspecified) 19%
Cc1ccc(S(=O)(=O)N2CCOCC2)cc1C(=O)Nc1ccccc1N1CCCC1 11% [at 0.501 µM]
COc1ccc(CCNc2nc(-c3ccc(Cl)cc3)cc(C(F)(F)F)n2)cc1OC 30.5%
C[C@@]12C(=O)N(c3cccc(Br)c3)C(=O)N1[C@H](c1ccc(Cl)cc1)[C@@H]1C(=O)N(C3CCCCC3)C(=O)[C@@H]12 -8.19% [at 102 µM]
O=C(N/N=C/c1ccc2c(c1)OCO2)C(=O)N1CCCC1 5.14% [at 102 µM]
CCN(CC(=O)Nc1c(F)cccc1F)C(=O)C1CCC1 -3.45% [at 102 µM]
Cc1ccc(-c2nn(-c3ccccc3)cc2C(=O)NCCCN2CCCC2=O)cc1 -28.8% [at 102 µM]
O=C(c1ccc2c(c1)N(Cc1ccccc1)C(=O)c1ccccc1S2(=O)=O)N1CCC(Cc2ccccc2)CC1 -0.698%
CCCCNc1ccc(-c2nc(-c3ccncc3)no2)cc1[N+](=O)[O-] -26.7%
COc1cccc(CCNC(=O)COc2cccc3c2OC(C)(C)C3)c1 0.938% [at 102 µM]
CC(=O)CC[C@@H](C)O[C@@H]1OC(C)[C@H](O)CC1O (stereo partly specified) 14.8% [at 2.33 µM]
COc1ccc(CCNC(=O)c2nn(C)c3c2CSc2ccccc2-3)cc1OC -43%
COc1ccccc1-n1cn[nH]c1=S -42.9% [at 12.7 µM]
CN1CCN(S(=O)(=O)c2cccc(C(=O)O)c2)CC1 -49.6% [at 102 µM]
CCn1c(=O)c(=O)[nH]c2c(=O)oc3ccc(S(=O)(=O)Nc4ccc(OC)cc4)cc3c21 -14% [at 102 µM]
CC1CCC(CN2CCN=C2N(C)C)CC1 (stereo unspecified) 11.1% [at 12.7 µM]
COc1cc(C(=O)NCCc2csc3nc(-c4ccccc4C)nn23)cc(OC)c1OC 38.2%
CCCCNC(=O)CSc1nnc(-c2ccco2)n1C -12.7%
Cc1cccc(S(=O)(=O)c2cn(Cc3ccccc3)c3cc(N4CCOCC4)c(F)cc3c2=O)c1 -2.93%
CC(=O)Nc1ccc(NC(=O)CSc2nnc(C3CC3)n2-c2ccccc2)cc1 5.42% [at 2.33 µM]
CC1CCN(c2ccc([N+](=O)[O-])c(SCCO)c2)CC1 -14.6%
CCN1C(=O)[C@H]2[C@@H](c3ccc(SC4CCCCC4)c(OC)c3)N[C@@](Cc3ccccc3)(C(=O)OC)[C@H]2C1=O 20.9% [at 2.33 µM]
CC(C)CCNC(=O)CSc1nc2ccccc2nc1Cc1ccc(Cl)cc1 14.1%
Cc1ccc(F)cc1NC(=O)c1ccc2c(c1)OCO2 -5.61% [at 12.7 µM]
Cc1ccc(C(=O)Nc2nc(-c3ccccc3)ns2)cc1 -3.13%
CCC(CC)C(=O)N1CCc2cc(OC)c(OC)cc2C1COc1ccc(F)cc1 (stereo unspecified) 10.1%
O=C(COC(=O)c1ccccc1Cl)NC1CCCCCCC1 6.1% [at 0.501 µM]
O=C(N/N=C/c1ccc([N+](=O)[O-])cc1)c1c[nH]c2ccccc12 -27.9% [at 102 µM]
O=C(CN1CCN(Cc2ccccc2)CC1)NC(c1ccccc1)c1ccccc1 -128%
O=C(Cc1ccc(Cl)cc1)Nc1ccc2nn(-c3ccc(Cl)cc3)nc2c1 -2.72%
O=C(COC(=O)c1c(Cl)cccc1Cl)Nc1cccc(S(=O)(=O)NC2=NCCCCC2)c1 -0.124% [at 12.7 µM]
Cc1c(-c2cccc(Cl)c2)nc2ccccc2c1C(=O)OCC(=O)N(C)C1CCS(=O)(=O)C1 (stereo unspecified) 3.46%
O=C(Nc1ccc(Br)cc1)c1ccc(Br)c(S(=O)(=O)NCc2ccccc2)c1 -2.54%
O=C(COc1ccccc1F)NNC(=O)c1ccc(N2CCCCC2)c([N+](=O)[O-])c1 -36.2%
N#Cc1ccc(C(c2nnnn2CCc2ccccc2)N2CCCCCC2)cc1 (stereo unspecified) -8.23%
CCN(CC(=O)Nc1cc(Cl)ccc1C)C(=O)CSCc1ccc(C)cc1 -2.36% [at 2.33 µM]
O=C(CCNC(=O)c1ccccc1)Nc1nc2ccccc2s1 -6.33% [at 0.501 µM]
COc1ccc(C)cc1NC(=O)CSc1nnc2ccc(-c3ccccn3)nn12 2.04% [at 0.501 µM]
